Several values for one entry are separate records, joined by “and”; a condition that tells them apart may be missing. Equal values may be shown once. The panel holds about 79,000 compounds, 15% with a hit somewhere; the sample as a whole holds those more often. Some compounds were tested as several samples or in several runs, with calls that do not always agree. Activity calls are given as the source filed them. Rule as the data show it: active = growth inhibition above about 70%; inactive = the rest.
What was measured:
[1] = NCI Yeast Anticancer Drug Screen. Data for the rad52 strain (AID 147);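 also: 0% = growth of vehicle-treated control cultures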; conditions: S. cerevisiae rad52 mutant growth inhibition, stronger effect = higher value
Outline: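 DNA repair-defective yeast; compound exposure; growth scored against vehicle controls.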

[2] = NCI Yeast Anticancer Drug Screen. Data for the wt1 strain (AID 149);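 also: 0% = growth of vehicle-treated wt1 cultures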; conditions: S. cerevisiae wt1 strain (SPY 50644) growth inhibition, stronger effect = higher value
Outline: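 Growth inhibition read against vehicle controls after compound exposure of the wt1 yeast strain.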

[3] = NCI Yeast Anticancer Drug Screen. Data for the rad50EPP+ strain (AID 151);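 also: 0% = growth of vehicle-treated control cultures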; conditions: S. cerevisiae rad50 mutant strain, stronger effect = higher value
Outline: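 rad50EPP+ yeast treated with test compounds. Readout: growth vs vehicle control.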

[4] = NCI Yeast Anticancer Drug Screen. Data for the mgt1 strain (AID 153); conditions: S. cerevisiae mgt1 mutant growth inhibition, stronger effect = higher value
Outline: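 Growth inhibition relative to vehicle controls was scored for the mgt1 yeast strain after compound exposure.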

[5] = NCI Yeast Anticancer Drug Screen. Data for the rad50 strain (AID 155);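 also: 0% = growth of vehicle-only cultures of the same strain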; conditions: S. cerevisiae rad50 strain growth inhibition, stronger effect = higher value
Outline: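 Readout: growth inhibition relative to vehicle-treated cultures. Compound exposure was carried out in a genetically defined yeast strain deficient in DNA damage repair.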

[6] = NCI Yeast Anticancer Drug Screen. Data for the mec2-1 strain (AID 157); conditions: S. cerevisiae mec2-1 strain, stronger effect = higher value
Outline: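 Growth inhibition is read against vehicle-treated controls after compound exposure of the mec2-1 yeast strain, which is defective in DNA damage repair or cell cycle control.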

[7] = NCI Yeast Anticancer Drug Screen. Data for the rad14 strain (AID 159);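 also: 0% = growth of vehicle-treated control cultures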; conditions: S. cerevisiae rad14 strain growth inhibition, stronger effect = higher value
Outline: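 Growth inhibition vs vehicle controls; genetically altered yeast strain (DNA damage repair defect) treated with test compounds.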

[8] = NCI Yeast Anticancer Drug Screen. Data for the sgs1 mgt1 strain (AID 161);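 also: 0% = growth of cultures given vehicle only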; conditions: S. cerevisiae sgs1 mgt1 strain, stronger effect = higher value
Outline: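 Compounds are added to genetically altered yeast, and growth is compared with cultures given vehicle alone to give percent inhibition.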

[9] = NCI Yeast Anticancer Drug Screen. Data for the CLN2oe strain (AID 163);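 also: 0% = growth of vehicle-only control cultures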; conditions: S. cerevisiae CLN2oe strain, stronger effect = higher value
Outline: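 Compound-treated yeast; growth vs vehicle ctrl = % inhibition. Genetically altered strain (cell-cycle control).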

[10] = NCI Yeast Anticancer Drug Screen. Data for the cln2 rad14 strain (AID 165);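 also: 0% = growth equal to vehicle treated cultures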; conditions: S. cerevisiae cln2 rad14 strain, stronger effect = higher value
Outline: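 Growth inhibition, relative to vehicle-treated controls, is the read-out. The test organism is a yeast strain with defined genetic alterations, cln2 rad14.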

[11] = NCI Yeast Anticancer Drug Screen. Data for the bub3 strain (AID 167); conditions: S. cerevisiae bub3 mutant strain, stronger effect = higher value
Outline: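 Readout: yeast growth inhibition, expressed relative to vehicle-only wells. The test organism is a mutant strain from a panel with lesions in DNA repair or checkpoint genes.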

[12] = NCI Yeast Anticancer Drug Screen. Data for the wt2 strain (AID 169);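 also: 0% = growth of vehicle-treated yeast cultures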; conditions: S. cerevisiae wt2 strain growth inhibition, stronger effect = higher value
Outline: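 Compound exposure of yeast; growth compared with vehicle controls; inhibition reported.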

[13] = NCI Yeast Anticancer Drug Screen. Data for the sgs1 strain (AID 173);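 also: 0% = growth of vehicle-only control cultures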; conditions: S. cerevisiae sgs1 mutant, stronger effect = higher value
Outline: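 Compounds applied to genetically altered yeast; growth compared with vehicle-treated cultures to give % inhibition.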

[14] = NCI Yeast Anticancer Drug Screen. Data for the mlh1 rad18 strain (AID 175); conditions: S. cerevisiae mlh1 rad18 strain growth inhibition, stronger effect = higher value
Outline: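 Cells of a genetically altered yeast strain, deficient in DNA damage repair, were treated with compound. Their growth was then compared with that of vehicle-treated cultures to give inhibition.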

[15] = NCI Yeast Anticancer Drug Screen. Data for the rad18 strain (AID 177); conditions: S. cerevisiae rad18 mutant growth inhibition, stronger effect = higher value
Outline: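 Compounds are applied to a repair-deficient yeast strain, and growth is compared with that of vehicle-treated cultures to give percent inhibition.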

[16] = at 5.0 µM (retest, dose inferred, filed as 0.5)
[17] = at 50.0 µM (retest, dose inferred, filed as 5.0)

Measured: growth inhibition

Cc1ccc(N=Nc2ccc(O)c(=O)cc2)cc1
8.6% (inactive) and 88.3% (active): [6]; at 50.0 µM
-10.6% (inactive) and 89.8% (active): [8]; at 50.0 µM
inactive: [1]; at 1.2 µM -11% | [1]; at 3.7 µM 1% | [1]; at 11.0 µM 54% | [2]; at 1.2 µM 1% | [2]; at 3.7 µM 25% | [2]; at 11.0 µM 37% | [3]; at 1.2 µM -31% | [3]; at 3.7 µM -64% | [3]; at 11.0 µM -24% | [3]; at 33.0 µM 62% | [4]; at 1.2 µM 8% | [4]; at 3.7 µM 29% | [4]; at 11.0 µM 56% | [5]; at 1.2 µM 4% | [5]; at 3.7 µM 5% | [5]; [16] 17% | [5]; at 11.0 µM 42% | [6]; at 1.2 µM -13% | [6]; at 3.7 µM -7% | [6]; [16] -2% | [6]; at 11.0 µM 26% | [6]; [17] 43% | [7]; at 1.2 µM -3% | [7]; at 3.7 µM 1% | [7]; at 11.0 µM 47% | [8]; [16] 53% | [9]; at 1.2 µM -2% | [9]; at 3.7 µM 16% | [9]; at 11.0 µM 47% | [10]; [16] 13% | [11]; at 1.2 µM -6% | [11]; at 3.7 µM 3% | [11]; [16] 6% | [11]; at 11.0 µM 49% | [12]; at 1.2 µM -4% | [12]; at 3.7 µM 21% | [12]; at 11.0 µM 48% | [13]; at 1.2 µM 7% | [13]; at 3.7 µM 28% | [13]; at 11.0 µM 57% | [14]; [16] 9% | [15]; at 1.2 µM 0% | [15]; at 3.7 µM 22% | [15]; at 11.0 µM 50%
-1.5% (inactive) and 90.4% (active): [10]; at 50.0 µM
-6.6% (inactive) and 86.5% (active): [14]; at 50.0 µM
active: [1]; at 33.0 µM 89% | [1]; at 100.0 µM 93% | [2]; at 33.0 µM 78% | [2]; at 100.0 µM 91% | [3]; at 100.0 µM 87% | [4]; at 33.0 µM 86% | [4]; at 100.0 µM 91% | [5]; at 33.0 µM 83% | [5]; [17] 81% | [5]; at 100.0 µM 92% | [6]; at 33.0 µM 82% | [6]; at 100.0 µM 91% | [7]; at 33.0 µM 84% | [7]; at 100.0 µM 92% | [8]; [17] 95% | [9]; at 33.0 µM 83% | [9]; at 100.0 µM 93% | [10]; [17] 95% | [11]; at 33.0 µM 90% | [11]; [17] 91% | [11]; at 100.0 µM 92% | [12]; at 33.0 µM 87% | [12]; at 100.0 µM 94% | [13]; at 33.0 µM 85% | [13]; at 100.0 µM 93% | [14]; [17] 90% | [15]; at 33.0 µM 86% | [15]; at 100.0 µM 93%
-6.8% (inactive) and 87.5% (active): [11]; at 50.0 µM
-18.2% (inactive) and 82.3% (active): [5]; at 50.0 µM
